Rows were chosen to be rich in hits. Some 10% of all compounds tested hit in one or more screens of this group.
HEK293 tox: cytotoxic compounds in HEK 293 cells; HEK 293 viability, ATP luminescence (CellTiter-Glo), 48-72 h; Potency, µM (series often up to 115 µM), hits mostly inhibitors; 94,000 tested, 6.6% active; AID 1345083; also: nearly all actives have a fitted effect of over 60% in size
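Cells seeded first (HEK 293, 250 cells/well), then compound added by pintool. Incubation ran 48 or 72 hr at 37 degree Celsius. CellTiter-Glo was added and luminescence imaged after 10 min at room temperature.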
GPT2 inh: blocks human glutamate pyruvate transaminase 2. Q8TD30. Recombinant GPT2, coupled pyruvate oxidase/HRP Amplex Red fluorescence. Potency, µM (top dose mostly 57.7 µM), hits mostly inhibitors. 100,000 tested, 0.25% active. AID 1671188; also: nearly all actives have a fitted effect of over 60% in size
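Fluorescence of coupled pyruvate oxidase/HRP/Amplex Red system (50uM Amplex, 30 min, dark) reports pyruvate formed by GPT2. Enzyme reaction: 10ng/uL GPT2, 2mM L-alanine, 250uM a-KG, 30 min room temperature, pH 7.5; 50uM AOA control.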
NPR1 antag: antagonists of human natriuretic peptide receptor Npr1. Potency, µM (titrated, usually from 46.3 µM), usual class: inhibitors. AID 1347048. HEK293 hNpr1 GloSensor cGMP, ANP-stimulated luminescence. 76,000 tested, 1.6% active. P16066; calls by dose curve; also: nearly all actives have a fitted effect of over 60% in size
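HEK293 cells stably expressing human Npr1 and cGMP GloSensor pGS-40F, loaded 2 h with 2% GloSensor reagent, given compound 30 min at room temperature. Luminescence read before and 20 min after 0.1 nM hNppA.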
3T3 cytotox: cytotoxic compounds in NIH 3T3 cells. Potency, µM (top dose mostly 96.7 µM), most hits filed as inhibitors. AID 1345082. 94,000 tested, 4.3% active. NIH 3T3 viability, CellTiter-Glo ATP luminescence, 48-72 h; also: nearly all actives have a fitted effect of over 55% in size
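Luminescent ATP readout (CellTiter-Glo, 10 min RT) after 48 or 72 hr compound exposure of NIH 3T3 cells seeded at 400 cells/well in 1536-well format; quantitative HTS.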
Luciferase inh: inhibitors of firefly (Photinus pyralis) luciferase; P08659; purified P. pyralis luciferase, luminescence, biochemical; Potency, µM (series often up to 115 µM), hits mostly inhibitors; 76,000 tested, 2.5% active; also: nearly all actives have a fitted effect of over 65% in size
Target sequence (P08659 whole entry, looked up): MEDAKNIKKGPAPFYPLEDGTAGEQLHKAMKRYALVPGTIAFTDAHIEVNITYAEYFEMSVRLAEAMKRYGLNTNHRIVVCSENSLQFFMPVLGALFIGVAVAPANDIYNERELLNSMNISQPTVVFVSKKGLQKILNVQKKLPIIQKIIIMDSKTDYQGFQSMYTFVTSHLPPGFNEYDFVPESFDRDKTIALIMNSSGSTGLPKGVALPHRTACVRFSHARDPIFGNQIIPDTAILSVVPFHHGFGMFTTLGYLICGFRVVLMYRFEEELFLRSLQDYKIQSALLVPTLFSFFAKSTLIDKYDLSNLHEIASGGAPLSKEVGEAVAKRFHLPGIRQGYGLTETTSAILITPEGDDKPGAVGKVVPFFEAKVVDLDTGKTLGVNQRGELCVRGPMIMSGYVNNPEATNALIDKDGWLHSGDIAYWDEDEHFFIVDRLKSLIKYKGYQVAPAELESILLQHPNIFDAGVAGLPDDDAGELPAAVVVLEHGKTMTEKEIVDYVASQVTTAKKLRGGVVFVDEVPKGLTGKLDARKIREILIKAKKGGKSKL
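Inhibitors were tested against purified firefly luciferase in a biochemical, low-substrate format (both substrates at 10uM) and luminescence measured with a CCD imager.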
Hits are given with their value; n = inactive; u = inconclusive; x = not tested or not shown; [ ] = another dose, or the depositor's remark. Unless noted, calls follow the shape of the dose curve; as a rule, active = well fitted curve in the direction sought with a large enough effect; inconclusive = small, poorly fitted or top-dose-only effect, or another doubt; inactive = no such curve, though single readings can be large; an effect the other way counts as inactive or inconclusive.

SMILES | HEK293 tox | GPT2 inh | NPR1 antag | 3T3 cytotox | Luciferase inh
CC(=O)N1CCC(N2C(=O)c3c(c(C)nn3-c3ccccc3)C2C(C)C)CC1 (centres undefined) | n | x | x | u | x
CCOC(=O)C1(Cc2ccccc2)CCCN(C(=O)C#Cc2ccccc2)C1 (centres undefined) | u | n | u | n | n
Cn1nccc1CN1CCC2(COc3ccccc3C(=O)N2)C1 (centres undefined) | 89µM | n | n | u | n
Cc1cccc(CNC(=O)COc2ccc(NC(=O)C3CC3)cn2)c1 | n | n | n | n | n
O=C(c1nnc(CN2CCN(c3ccccn3)CC2)n1Cc1ccccc1)N1CCC[C@@H]1c1ccc(Br)cc1 | 45µM | n | n | u | n
O=C(NCCc1ccccc1)N1CC(Oc2ccccc2-c2nc(-c3ccccc3)no2)C1 | 22µM | n | n | 28µM | u
CCOCCOC1CCN(C(=O)c2ccccc2)CC1 | n | n | n | n | n
Cc1ccc(C2=NC3(CCN(C(=O)Cc4ccc(Cl)cc4)CC3)ON2)cc1 | n | n | n | n | n
CCn1ccc(C(=O)N2C[C@@H](Oc3cccnc3)C[C@@H]2C(=O)N2CCOCC2)n1 | n | n | n | n | n
O=C(C[C@H]1NC(=O)c2ccccc2NC1=O)Nc1n[nH]c(CCc2ccccc2)n1 | n | n | n | n | n
CCc1cccc(Nc2nc(-c3ccc(OC)c(OC)c3)no2)c1 | u | n | n | u | u
Cc1ccc(CNC(=O)c2ccc3c(c2)CN(Cc2ccncc2F)CCO3)cc1 | u | n | u | u | n
COc1cccc(-c2ccc(CN3CCCC(NC(=O)C4CC4)C3)cc2)c1 (centres undefined) | 35µM | x | x | u | x
CC1(C)[C@H]2CC[C@@H](CNC(=O)c3ccc4ccccc4n3)[C@@H]1C2 | u | n | n | 89.1µM | n
c1ccc2oc([C@H]3CCN(C4CCOCC4)C3)nc2c1 | n | n | n | n | 79µM
COc1ccc(CN2C(=O)[C@@H]3C[C@@H](CN3C)Oc3ccccc32)cc1 | n | n | n | n | n
CCN1CCCC2(Cc3ccccc3CN(C(=O)CCC(=O)O)C2)C1 (centres undefined) | n | n | x | n | x
Cc1cc(C)cc(Nc2nc(C)cc(=O)n2CC(=O)Nc2ccc(Br)cc2)c1 | u | u | u | u | n
O=C(NC1CCCCC1)N1CCC(N2CC3CC(C2)[C@H]2CCCC(=O)N2C3)CC1 (some centres undefined) | n | n | n | n | n
Fc1ccccc1-c1nnc([C@H]2CCN(C3CCOCC3)C2)o1 | n | n | n | n | 71µM
O=C(c1ccsc1)N1CCC2(CC1)NC(=O)N(Cc1ccccc1)C2=O | n | n | n | u | n
CN(c1ccccc1)c1ccc2nnc(-c3cc(C(=O)NCc4cccnc4)ccn3)n2n1 | 100µM | n | n | 25µM | n
CCc1c(C(=O)N2CCC(CO)(Cc3ccccc3)CC2)[nH]c2ccccc12 | 20µM | n | n | u | n
CN1CCC(NC(=O)C(C)(C)Oc2nn(CCOc3ccccc3)c3ccccc23)CC1 | 89µM | n | n | 40µM | n
O=C1NC2(CCN(Cc3ccccc3)C2)COc2ccccc21 (centres undefined) | u | n | n | u | n
SMILES | HEK293 tox | GPT2 inh | NPR1 antag | 3T3 cytotox | Luciferase inh
Cc1ccccc1CNC[C@H]1Cn2cc(-c3ccccc3)nc2CO1 | 100µM | n | n | u | n
CCOC(=O)c1ccc(N2CCN(C(=O)C3=CC(C)(C)COc4ccc(OC)cc43)CC2)cc1 | 35µM | x | x | u | x
Cc1ccc(Nc2ccnc(N3CCCC(C(=O)N4CCN(Cc5ccccc5)CC4)C3)n2)cc1 (centres undefined) | 13µM | n | x | 40µM | x
FC(F)(F)c1ccc2nc([C@H]3CCN(Cc4ccccn4)C3)[nH]c2c1 | 45µM | n | n | u | u
O=C(CCC1CCN(S(=O)(=O)c2ccccc2)CC1)NCc1ccc(F)cc1 | u | n | n | u | n
CCn1c(CO)nnc1C1CC(NC(=O)c2cccc3c2OCCO3)C1 (centres undefined) | n | n[11.5 µM] | n | n | n
CC1(c2ccccc2)N(Cc2ccc(O)cc2)C(=O)OC12CCN(C(=O)c1cccnc1)CC2 (centres undefined) | n | n | n | 32µM | n
O=C(NCCOc1ccccc1)c1cnc2n1CCN(Cc1ccc3[nH]ccc3c1)CC2 | u | n | n | u | n
O=C(Nc1ccc2c(c1)OCO2)C1CN(S(=O)(=O)c2cccnc2)CC12CCCCC2 (centres undefined) | n | n | n | n | 40µM
CN(C)C(=O)CCc1ccc(CC2CCN(C(=O)CCC3CCCC3)CC2)cc1 | 25µM | n | x | u | x
CC(=O)N1CC2(CCCN2C(=O)CCC(=O)O)Cc2ccccc21 (centres undefined) | n | n | x | n | x
O=C1NC2(CCCN(CC3CC3)C2)Oc2ccccc21 (centres undefined) | n | n | n | n | n
O=C(NCC1CC1)c1noc(-c2ccccc2F)n1 | n | u | n | n | 40µM
CCc1[nH]c2ccc(CNC(=O)C3CC(=O)Nc4ccccc43)cc2c1C (centres undefined) | u | n | n | u | 18µM
CN1CCCC2(Cc3ccccc3CN([S+](=O)([O-])c3ccccc3)C2)C1 (centres undefined) | n | n | x | n | x
COc1ccc(CN(C(=O)c2ccco2)c2ccc(CC(=O)NCc3ccc(F)cc3)cc2)cc1 | u | n | n | 20µM | n
Cc1ccc(NC(=O)CN2C(=O)NC3(CCS(=O)(=O)CC3)C2=O)cc1C | n | n | n | n | n
Cn1ncc2c(NCCc3nnc(N)s3)nc(-c3ccncc3)nc21 | n | n[11.5 µM] | n | n | n
Cc1noc2c(N3CCNC(=O)C3)cc(-c3cccc(C(F)(F)F)c3)nc12 | u | n | n | u | n
COc1ccc(-c2noc([C@@H]3CCCN3C(=O)c3cc(Cl)ccc3OC)n2)cc1 | 25µM | n | n | u | n
COc1cccc(CCC(=O)N2CCC(Cc3nc(-c4cnccn4)no3)CC2)c1 | n | n | n | n | n
O=c1n(-c2ccc([N+](=O)[O-])cc2)nc2n1CCN(Cc1ccsc1)C2 | 40µM | n | n | u | u
COc1ccccc1-c1cccc(C(=O)N2CCC[C@H]2C(=O)NCc2cccnc2)c1 | n | n | x | n | x
O=C(NCc1cccnc1)C1(CCO)CC12CCOCC2 (centres undefined) | n | n | n | n | 28.2µM
O=C1COc2ccc(OCc3ccccc3)nc2CN1Cc1ccc(F)cc1 | u | n | n | u | u
COc1cccc(-c2ccc(CN3CCCC(NC(=O)c4ccccc4Cl)C3)cc2)c1 (centres undefined) | 20µM | n | x | 28µM | x
Cc1cnc(CCNC(=O)CC2CCCCC2)n1CC1CC1 | n | n | n | n | n
